Reference: PubChem BioAssay (NCATS)
Results filed as inconclusive are left out. Active and inactive are the calls of the source. Calls follow the shape of the dose curve; as a rule, active = well fitted curve in the direction sought with a large enough effect; inconclusive = small, poorly fitted or top-dose-only effect, or another doubt; inactive = no such curve, though single readings can be large; an effect the other way counts as inactive or inconclusive.

Experiments:
[1] = qHTS assay for measurement of the activity of small molecule inhibitors on Zika virus induced Caspase-3 activity in human iPSC derived neural progenitor cells (hNPCs) (AID 1224857); also: nearly all actives have a fitted effect of over 65% in size
How it was run: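 In medium with heparin 2 ug/ml and cyclopamine 2 uM, hNPCs (350 cells/well) received compound for one hour and then Zika virus at 2 FFU/cell; caspase activity was measured by Caspase-Glo 3/7 luminescence 6 h post-infection.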

[2] = qHTS assay for measurement of the activity of small molecule inhibitors on Zika virus induced Caspase-3 activity in human astrocytoma cells (AID 1224859)
How it was run: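 A cell-based luminescent caspase-3/7 assay used SNB-19 cells infected with ZIKV (2 FFU/cell) for 6 h following 1 h compound pretreatment.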

[3] = NS1 protein of Zika virus - qHTS assay to identify small molecule inhibitors in human HEK 293 cells (AID 1347053); also: series mostly up to about 46 µM; nearly all actives have a fitted effect of over 55% in size
How it was run: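 Following 20 h seeding, HEK 293 cells took compound, then 1 h later ZIKV MR766 (MOI = 0.5). Incubation ran 24 h at 37 C before TR-FRET detection of NS1; a drop in signal indicates inhibition.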

[4] = qHTS of pediatric cancer cell lines to identify multiple opportunities for drug repurposing: Primary screen for TC32 cells (AID 1347089); also: nearly all actives have a fitted effect of over 60% in size
How it was run: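 qHTS, TC32, 48 h drug treatment, CellTiter-Glo luminescence as a proxy for metabolically active cells; primary top concentration 46 µM (MIPE 11-pt, NPC 8-pt); confirmatory 11-pt.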

[5] = qHTS of pediatric cancer cell lines to identify multiple opportunities for drug repurposing: Primary screen for DAOY cells (AID 1347090); also: series mostly up to about 46 µM; nearly all actives have a fitted effect of over 55% in size
How it was run: (§1)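 Viability measured as metabolically active cells via CellTiter-Glo luminescence following 48 hours of compound exposure, 11-point dilutions in confirmatory testing. 500-1,000 cells/well plated 5 hours before dosing; controls were DMSO and 2.3 µM bortezomib.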

[6] = qHTS of pediatric cancer cell lines to identify multiple opportunities for drug repurposing: Primary screen for SJ-GBM2 cells (AID 1347091)
How it was run: as §1

[7] = qHTS of pediatric cancer cell lines to identify multiple opportunities for drug repurposing: Primary screen for A673 cells (AID 1347092); also: nearly all actives have a fitted effect of over 45% in size
How it was run: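 Luminescence from CellTiter-Glo, taken after 15 min at room temperature, served as the proxy for metabolically active cells following 48 h treatment. Both potency and efficacy were taken from curves fitted to the titration data.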

[8] = qHTS of pediatric cancer cell lines to identify multiple opportunities for drug repurposing: Primary screen for SK-N-MC cells (AID 1347093); also: series mostly up to about 46 µM
How it was run: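 Metabolically active cells were quantified by ATP-dependent luminescence (CellTiter-Glo, 15 min at room temperature) following 48 h treatment. Cells had been plated at 500-1,000 per well and settled for 5 h beforehand.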

[9] = qHTS of pediatric cancer cell lines to identify multiple opportunities for drug repurposing: Primary screen for BT-37 cells (AID 1347094); also: series mostly up to about 57 µM
How it was run: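 Cells plated at 500-1,000/well in growth medium, compounds added after 5 h. MIPE tested at 11 points (from 0.78 nM), NPC at 8 points (from 0.59 nM). CellTiter-Glo luminescence after 48 h; concentration-response curves from primary screen.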

Measured: Potency

CCOc1ncc(F)c(=O)[nH]1
inactive: [1] | [2] | [3] | [4] | [5] | [6] | [7] | [8] | [9]

CC(C)(C)NCC(O)COc1ccccc1OCC1CCCO1 (stereo not drawn)
inactive: [1] | [2] | [3] | [4] | [5] | [6] | [7] | [8] | [9]

COC(=O)/C=C(/C)N
inactive: [1] | [2] | [3] | [4] | [5] | [6] | [7] | [8] | [9]

O=C1Nc2cc(Cl)ccc2Oc2ccccc21
inactive: [1] | [2] | [3] | [4] | [5] | [6] | [7] | [8] | [9]

COCCc1ccccn1
inactive: [1] | [2] | [3] | [4] | [5] | [6] | [7] | [8] | [9]

CC(C)(C)c1cc(C=O)cc(C(C)(C)C)c1O
inactive: [1] | [2] | [3] | [4] | [5] | [6] | [7] | [8] | [9]

O=[N+]([O-])c1cncn1CCN1CCOCC1
inactive: [1] | [2] | [3] | [4] | [5] | [6] | [7] | [8] | [9]

CO/N=C(\C(=O)O)c1csc(NC(=O)CCl)n1
inactive: [1] | [2] | [3] | [4] | [5] | [6] | [7] | [8] | [9]

Nc1ccc([N+](=O)[O-])c(C(F)(F)F)c1
inactive: [1] | [2] | [3] | [4] | [5] | [6] | [7] | [8] | [9]

CCCCNc1ccc(C(=O)OCCN(CC)CC)cc1
inactive: [1] | [2] | [3] | [4] | [5] | [6] | [7] | [8] | [9]

Cc1onc(-c2ccccc2)c1C(=O)Cl
inactive: [1] | [2] | [3] | [4] | [5] | [6] | [7] | [8] | [9]

O=C(CCCl)NCCc1ccccc1
inactive: [1] | [2] | [3] | [4] | [5] | [6] | [7] | [8] | [9]

CC(C)NC(=O)c1ccc(C=O)cc1
inactive: [1] | [2] | [3] | [4] | [5] | [6] | [7] | [8] | [9]

C[C@@H]1CCC[C@H](C)N1CCCC(O)(c1ccccc1)c1ccccn1 (stereo partly drawn)
inactive: [1] | [2] | [3] | [4] | [5] | [6] | [7] | [8] | [9]

COC(=O)CCCCC(CCSS/C(CCO)=C(\C)N(C=O)Cc1cnc(C)nc1N)SC(C)=O (stereo not drawn)
inactive: [1] | [2] | [3] | [4] | [5] | [6] | [7] | [8] | [9]

Oc1ccccc1-c1nnco1
inactive: [1] | [2] | [3] | [4] | [5] | [6] | [7] | [8] | [9]

O=C1CC(c2ccc(Cl)cc2)CC(=O)N1
inactive: [1] | [2] | [3] | [4] | [5] | [6] | [7] | [8] | [9]

CC(C)(Oc1ccc(Cl)cc1)C(=O)OCCCOC(=O)C(C)(C)Oc1ccc(Cl)cc1
inactive: [1] | [2] | [3] | [4] | [5] | [6] | [7] | [8] | [9]

CCOC(=O)C(=O)CCc1ccccc1
inactive: [1] | [2] | [3] | [4] | [5] | [6] | [7] | [8] | [9]

O=C(CCOCCOCCOCCOCCC(=O)Nc1c(I)cc(I)c(C(=O)O)c1I)Nc1c(I)cc(I)c(C(=O)O)c1I
inactive: [1] | [2] | [3] | [4] | [5] | [6] | [7] | [8] | [9]

N#CC1(c2ccc(F)cc2)CCC(=O)CC1
inactive: [1] | [2] | [3] | [4] | [5] | [6] | [7] | [8] | [9]

O=C1[C@@H]2[C@H]3CC[C@H](C3)[C@@H]2C(=O)N1CCCCN1CCN(c2ncccn2)CC1
inactive: [1] | [2] | [3] | [4] | [5] | [6] | [7] | [8] | [9]
